Targets with a hit are over-represented here; the source holds about 8,800 in all. About 0.5% of all pairs of compound and target were hits. A number with no mark means an inactive call.

Assay in all cases: log2 fold change, soluble protein after heating vs DMSO (PISA); higher = thermal stabilisation; K562 lysate, 10 uM; active = over 0.2 and 3.5 SD of the protein, either way, in both replicates (recomputed)
Compound in one assay: CS(=O)(=O)CCNCc1ccc(-c2ccc3ncnc(Nc4ccc(OCc5cccc(F)c5)c(Cl)c4)c3c2)o1 [lapatinib]
In outline:
(§1)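 Dounce homogenisation of K562 pellets in PBS pH 7.4 with 1 mM MgCl2 produced a crude extract, used at 1 mg/mL protein. Exposure to 10 μM compound lasted 30 min, and aliquots were then heated for 3 min across 48°C-58°C, pooled and brought to 0.5% NP-40 at 4°C. The supernatant after 21,000xg for 90 min was quantified by TMTpro 16plex LC-MS/MS with channel sums equalised. Duplicate values are given as log-two fold change in thermal stability relative to solvent controls.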

Compound in a further assay: CS(=O)(=O)N1CCN(Cc2cc3nc(-c4cccc5[nH]ncc45)nc(N4CCOCC4)c3s2)CC1 [pictilisib]
The essentials: as §1

Compound in the next assay: C[C@@H](Oc1cc(-c2cnn(C3CCNCC3)c2)cnc1N)c1c(Cl)ccc(F)c1Cl [crizotinib]
The essentials: as §1

Compound in assay [1]: C[C@H](C1=CC=C(C=C1)C(=O)NC2=C3C=CNC3=NC=C2)N
The essentials:
as §1

Compound in a further assay: C[C@H](Nc1ncnc2nc[nH]c12)c1cc2cccc(Cl)c2c(=O)n1-c1ccccc1 [duvelisib]
The essentials:
as §1

Compound in another assay: Cc1cc(Nc2cc(CN3CCOCC3)c3nc(C)c(Cc4ccc(Cl)cc4F)n3n2)n[nH]1 [gandotinib]
The essentials: as §1

Compound in a further assay: Cc1cc(Nc2cc(N3CCN(C)CC3)nc(Sc3ccc(NC(=O)C4CC4)cc3)n2)n[nH]1 [tozasertib]
In outline: as §1

Compound in the next assay: Cc1ccc(-n2nc(C(C)(C)C)cc2NC(=O)Nc2ccc(OCCN3CCOCC3)c3ccccc23)cc1 [doramapimod]
In outline:
as §1

Compound in a further assay: Cc1ccc(NC(=O)c2ccc(CN3CC[C@H](N(C)C)C3)c(C(F)(F)F)c2)cc1Nc1nccc(-c2cncnc2)n1 [bafetinib]
The essentials:
as §1

Compound in assay [2]: Cc1cccc(CC(=O)N2CCc3c2ccc(-c2cn(C)c4ncnc(N)c24)c3F)n1
In outline:
as §1

Compound in a further assay: Cc1cn(-c2cc(NC(=O)c3ccc(C)c(Nc4nccc(-c5cccnc5)n4)c3)cc(C(F)(F)F)c2)cn1 [nilotinib]
The essentials:
as §1

Compound in assay [3]: Cc1nc(Nc2n[nH]c3c2CN(C(=O)N[C@H](CN(C)C)c2ccccc2)C3(C)C)c2sccc2n1
The essentials: as §1

Compound in the next assay: Cc1nc(Nc2ncc(C(=O)Nc3c(C)cccc3Cl)s2)cc(N2CCN(CCO)CC2)n1 [dasatinib]
In outline: as §1

Compound in assay [4]: Cc1ncc(-c2ccnc(Nc3ccc(S(C)(=O)=O)cc3)n2)n1C(C)C
In outline:
as §1

Compound in assay [5]: Cn1cc(-c2ccc3c(c2)CCN3C(=O)Cc2cccc(C(F)(F)F)c2)c2c(N)ncnc21
In outline:
as §1

Compound in another assay: Cn1cc(CNCC2CCN(c3ncc(C(=O)NO)cn3)CC2)c2ccccc21 [quisinostat]
The essentials:
as §1

Compound in another assay: Cn1cncc1[C@@](N)(c1ccc(Cl)cc1)c1ccc2c(c1)c(-c1cccc(Cl)c1)cc(=O)n2C [tipifarnib]
In outline:
as §1

Compound in assay [6]: NC(=O)Nc1cc(-c2cccc(F)c2)sc1C(=O)N[C@H]1CCCNC1
In outline:
as §1

Compound in assay [7]: NC(=O)c1cnc(N[C@@H]2CCCC[C@@H]2N)nc1Nc1cccc(-n2nccn2)c1
In outline:
as §1

Compound in assay [8]: NC1(c2ccc(-c3nc4ccn5c(=O)[nH]nc5c4cc3-c3ccccc3)cc2)CCC1
In outline: as §1

Chain of UniProt Q01628 (Q01628 whole entry, looked up): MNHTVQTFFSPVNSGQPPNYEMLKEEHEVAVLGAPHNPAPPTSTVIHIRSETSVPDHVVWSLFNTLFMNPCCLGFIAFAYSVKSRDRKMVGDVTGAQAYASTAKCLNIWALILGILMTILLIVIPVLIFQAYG
Chain of UniProt Q13478 (Q13478 whole entry, looked up): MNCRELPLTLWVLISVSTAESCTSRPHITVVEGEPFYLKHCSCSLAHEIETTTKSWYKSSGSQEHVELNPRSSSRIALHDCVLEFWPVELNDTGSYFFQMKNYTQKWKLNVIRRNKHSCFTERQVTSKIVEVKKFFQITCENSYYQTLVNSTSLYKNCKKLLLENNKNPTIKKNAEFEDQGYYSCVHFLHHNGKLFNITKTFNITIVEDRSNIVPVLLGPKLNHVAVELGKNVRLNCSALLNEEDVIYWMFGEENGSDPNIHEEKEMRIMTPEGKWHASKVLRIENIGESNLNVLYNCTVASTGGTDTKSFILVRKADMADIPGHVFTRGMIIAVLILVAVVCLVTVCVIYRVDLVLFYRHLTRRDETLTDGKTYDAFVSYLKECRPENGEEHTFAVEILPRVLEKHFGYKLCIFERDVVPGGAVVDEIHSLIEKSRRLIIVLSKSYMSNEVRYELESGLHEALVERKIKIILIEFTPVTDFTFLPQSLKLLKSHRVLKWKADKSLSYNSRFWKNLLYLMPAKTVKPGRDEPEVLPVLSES

For the target HMGN4 (UniProt O00479), the log2 fold change is 0.038 with lapatinib; -0.044 with pictilisib; 0.047 with crizotinib; 1.19 (active) in [1]; -0.074 with duvelisib; -0.421 in the assay with gandotinib. Further, the log2 fold change is 0.078 in the assay with tozasertib; -0.163 with doramapimod; 0.6 with bafetinib; -0.551 in [2]; 0.049 in the assay with nilotinib; -0.072 in assay [3]. Besides, the log2 fold change with dasatinib is 0.192; in assay [4], 0.009; in assay [5], 0.003; with quisinostat, 0.171; with tipifarnib it was 0.001; in assay [6], -0.019. Also, the values for the log2 fold change in [7] and in assay [8] were 0.012 and -0.028, respectively.
Take H4C1 (UniProt P62805): the log2 fold change was -0.043 with lapatinib; -0.069 with pictilisib; 0.032 in the assay with crizotinib; 0.003 in assay [1]; -0.16 with duvelisib; 0 in the assay with gandotinib. In addition, the log2 fold change with tozasertib was -0.027; in the assay with doramapimod, 0.006; with bafetinib, 0.059; in [2] it was -0.044; with nilotinib, 0.051; in assay [3] it was -0.027. The log2 fold change was -0.063 in the assay with dasatinib; -0.033 in [4]; 0.048 in [5]; 0.137 with quisinostat; 0 with tipifarnib; -0.032 in assay [6]. Besides, the values for the log2 fold change in assay [7] and in [8] were 0.01 and 0.015, respectively.
Regarding IL18R1 (UniProt Q13478), the log2 fold change was -0.112 with lapatinib; 0.207 in the assay with pictilisib; -0.076 with crizotinib; -0.116 in [1]; -0.049 with duvelisib; 0.092 in the assay with gandotinib. In addition, the log2 fold change with tozasertib was 0.063; in the assay with doramapimod, -0.111; with bafetinib, -0.031; in [2], 0.045; with nilotinib, 0.02; in assay [3], 0.136. For the same target, the log2 fold change with dasatinib is 0.181; in assay [4], -0.108; in assay [5] it was 0.004; with quisinostat it was 0.067; with tipifarnib, 0.118; in [6] it was 0.155. In addition, the log2 fold change in assay [7] was -0.055; in assay [8], 0.211.
Consider IFITM3 (UniProt Q01628), for which the log2 fold change was -0.123 in the assay with lapatinib; -0.067 with pictilisib; -0.089 with crizotinib; -0.103 in [1]; -0.005 with duvelisib; 0.035 with gandotinib. Besides, the log2 fold change with tozasertib was -0.153; in the assay with doramapimod it was -0.034; with bafetinib it was 0.09; in assay [2] it was -0.022; with nilotinib, 0.068; in assay [3] it was 0.055. Further, the log2 fold change with dasatinib was 0.049; in assay [4], -0.013; in assay [5] it was 0.064; with quisinostat, -0.069; in the assay with tipifarnib it was -0.136; in [6] it was -0.044. The log2 fold change was -0.133 in [7] and -0.051 in assay [8].

Source of the values: the supplement of paper PMC10849652.
